A short description of test [1]: NCI Yeast Anticancer Drug Screen. Data for the rad50 strain (AID 155).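 Further: 0% = growth of vehicle-only cultures of the same strain.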 To be noted: S. cerevisiae rad50 strain growth inhibition; at 50.0 µM; active compounds read high. Put shortly: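 Compounds were tested on a yeast strain with an engineered DNA damage repair alteration; the reported value is growth inhibition normalised to vehicle treatment.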
The nature of test [2]: NCI Yeast Anticancer Drug Screen. Data for the mec2-1 strain (AID 157). Conditions: S. cerevisiae mec2-1 strain, at 50.0 µM, active compounds read high. Put shortly:
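Test agents were screened against the mec2-1 yeast strain, with defined DNA repair or cell cycle alteration. Growth was scored as inhibition against vehicle-only controls.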

Test [3] in a line: NCI Yeast Anticancer Drug Screen. Data for the sgs1 mgt1 strain (AID 161).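 Further: 0% = growth of cultures given vehicle only.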 Conditions: S. cerevisiae sgs1 mgt1 strain, at 50.0 µM, active compounds read high. Put shortly:
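Inhibition of yeast growth, normalised to vehicle-treated controls, is reported for a strain bearing genetic alterations in DNA damage repair.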

Test [4] can be described thus: NCI Yeast Anticancer Drug Screen. Data for the cln2 rad14 strain (AID 165).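 Further: 0% = growth equal to vehicle treated cultures.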 To be noted: S. cerevisiae cln2 rad14 strain, at 50.0 µM, active compounds read high. Put shortly:
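Growth of compound-exposed yeast (cln2 rad14 genotype) measured and expressed as inhibition relative to vehicle.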

A short description of test [5]: NCI Yeast Anticancer Drug Screen. Data for the bub3 strain (AID 167). To be noted: S. cerevisiae bub3 mutant strain, at 50.0 µM, active compounds read high. Put shortly:
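Growth of a checkpoint-deficient yeast mutant is measured after compound exposure. Values represent inhibition relative to vehicle.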

The nature of test [6]: NCI Yeast Anticancer Drug Screen. Data for the mlh1 rad18 strain (AID 175). Conditions: S. cerevisiae mlh1 rad18 strain growth inhibition; at 50.0 µM; active compounds read high. Put shortly: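 In this whole-cell yeast screen, a strain with altered DNA damage repair is challenged with compound, and its growth is measured against matched vehicle-treated controls.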

“And” between values parts separate entries of the source, which are not always exact repeats. Equal entries are not always repeated. The panel holds about 79,000 compounds, 15% with a hit somewhere; the sample as a whole holds those more often. A number with no mark means an inactive call. The source made the active and inactive calls. No stated cut-off is given here; in the data, active means growth inhibition above about 70%; inactive means the rest.

Turning to `Cc1nccn1-c1ccc(Cl)cc1N=Cc1ccc(N(CCCl)CCCl)cc1Cl`, the growth inhibition in test [1] is 38.4%; in test [2], 47.5%; in test [3], 68.5%; in test [4], 33.8%; in test [5], 43%; in test [6], 71.5% (active).

Consider `O=[N+]([O-])c1ccc(Cl)c(Cl)c1`, for which the growth inhibition is 20.9% in test [1]; -4.6% in test [2]; -8.5% in test [3]; -37.5% in test [4]; -5% in test [5]; 26.1% in test [6].

As for `CCOP(=S)(OCC)OCC1OC(OC)C2OC(C)(C)OC12` (stereo not drawn), the growth inhibition in test [1] is -26.2%; in test [2], 1.9%; in test [3], -2.45%; in test [4], -35.4%; in test [5] it was 11.8%; in test [6], 4.4%.

In the case of `C/C(=N\NC(N)=O)C(CN(C)C)C(c1ccccc1)c1c(O)c2ccccc2oc1=O` (stereo not drawn), the growth inhibition in test [1] was 15.8%; in test [2], 21.1%; in test [3] it was 15.6%; in test [4], 5%; in test [5], 9.7%; in test [6], 8%.

For `CC(N)c1ccccc1` (stereo not drawn), the growth inhibition in test [1] is -5.95% and 39.2%; in test [2], -6.55% and 3%; in test [3], 11% and 28%; in test [4], -23.1% and 17.1%; in test [5], -10.3% and 38.8%; in test [6], 2.8% and 37.6%.

For the molecule `CN(C)CCC(=O)c1ccccc1`, the growth inhibition is 3.05% and -40.5% in test [1]; 0.7% and 11.3% in test [2]; 5.85% and -7.35% in test [3]; -0.6% and -27.6% in test [4]; 4.35% and -1.8% in test [5]; 4.4% and 10.6% in test [6].

As for `C[C@]12CC[C@H](O)C[C@H]1CC[C@@H]1[C@@H]2CC[C@]2(C)[C@@H](C3=CC(=O)OC3)CC[C@]12O`, the growth inhibition was -3.9% in test [1]; 12.4% in test [2]; 5.55% in test [3]; -56.4% in test [4]; 15.3% in test [5]; 8.4% in test [6].

Turning to `CC(=O)OC1CC2(C)C3(CO3)C1OC1C=C(C)C(=O)C(O)C12CO` (stereo not drawn), the growth inhibition in test [1] was -10.4%; in test [2] it was -3.95%; in test [3], 2.75%; in test [4], 26.5%; in test [5], 8.7%; in test [6] it was 11.3%.

For `N#CC(C#N)=Cc1ccc(Cl)cc1`, the growth inhibition in test [1] is 13.6% and 9.25%; in test [2], -2.05% and -21.4%; in test [3] it was 8.5% and 19.9%; in test [4], 3.45% and -9.95%; in test [5], -8.1% and 0.15%; in test [6], 20.7% and 20.1%.

`COc1cccc(NC2=NCCO2)c1`: the growth inhibition in test [1] was -17.1%; in test [2], -1.2%; in test [3] it was -5.95%; in test [4], 3.8%; in test [5] it was -2.2%; in test [6], -12.2%.

Consider `O=C(CCl)Oc1ccccc1Cl`, for which the growth inhibition is -19.5% in test [1]; -5.4% in test [2]; -31.1% in test [3]; -42.9% in test [4]; -23.9% in test [5]; -31.6% in test [6].

For the molecule `O=CC=O`, the growth inhibition in test [1] is 33.1%; in test [2] it was 17.6%; in test [3] it was 24.4%; in test [4], 21.6%; in test [5], 33.9%; in test [6] it was 28.4%.

For `CC1(C)CN=C(Nc2ccc(F)cc2)S1`, the growth inhibition was 2.55% in test [1]; 0.6% in test [2]; -17.9% in test [3]; 19.3% in test [4]; -17.1% in test [5]; -21.8% in test [6].

Turning to `C[CH2][Sn](/[CH]=C/C=C/OC)([CH2]C)[CH2]C`, the growth inhibition in test [1] was 36.5%; in test [2], 47%; in test [3], 66.2%; in test [4], 16.8%; in test [5], 83.4% (active); in test [6], 89.7% (active).

Consider `N#CC1CCCCC1`, for which the growth inhibition in test [1] was 0.4%; in test [2], -5.4%; in test [3], -0.35%; in test [4] it was -3.9%; in test [5] it was 4.65%; in test [6] it was 1.65%.

As to `Clc1cc[c]([Sn]([Cl])([c]2ccc(Cl)cc2)[c]2ccc(Cl)cc2)cc1`, the growth inhibition is 98.5% (active) in test [1]; 98.5% (active) in test [2]; 98.8% (active) in test [3]; 97.7% (active) in test [4]; 97.5% (active) in test [5]; 98.3% (active) in test [6].

Consider `OC(Br)C1C(c2ccccc2)N1C1CCCCC1` (stereo not drawn), for which the growth inhibition was -2% in test [1]; 18.4% in test [2]; -3.35% in test [3]; -11.2% in test [4]; 0.15% in test [5]; 7.4% in test [6].

Consider `[Be]=[Se]`, for which the growth inhibition was -21.1% in test [1]; -0.4% in test [2]; -2.9% in test [3]; 2.1% in test [4]; -11.4% in test [5]; 29.7% in test [6].

Consider `C[CH2][Sn]([CH2]C)([O]C(=O)c1ccccc1F)[O]C(=O)c1ccccc1F`, for which the growth inhibition is -8.75% in test [1]; 27.6% in test [2]; 4.1% in test [3]; 22.6% in test [4]; 22.8% in test [5]; 28.1% in test [6].

As for `CCOP(=O)(OCC)C(C)(C)OC(=O)NC(F)(F)F`, the growth inhibition in test [1] was -18.7%; in test [2] it was -15.2%; in test [3], -2.25%; in test [4], 5.25%; in test [5], -10.1%; in test [6], 3%.

Consider `O=S(=O)(O)O.[Co+2].[NH-]CC[NH-].[NH-]CC[NH-].[NH-]CC[NH-]`, for which the growth inhibition in test [1] is 11.1%; in test [2], 21.9%; in test [3], 9.75%; in test [4] it was 17.8%; in test [5], 3.2%; in test [6] it was 1%.

For the molecule `S=C(SSC(=S)N(Cc1ccccc1)Cc1ccccc1)N(Cc1ccccc1)Cc1ccccc1`, the growth inhibition in test [1] was -1.7%; in test [2], 11.6%; in test [3] it was 2.95%; in test [4] it was -14.3%; in test [5], -20.6%; in test [6], 12%.

For `N#CCCCCCl`, the growth inhibition was 19.4% in test [1]; 10.9% in test [2]; 16.3% in test [3]; 25.2% in test [4]; 13.6% in test [5]; 28.9% in test [6].

Take `O=C(O)C(Cl)(Cl)Cl`: the growth inhibition is -0.6% in test [1]; -22.6% in test [2]; -15.8% in test [3]; 14.4% in test [4]; -17.4% in test [5]; 21.1% in test [6].

`CSCCC(NP(=S)(c1ccccc1)c1ccccc1)C(=O)O` (stereo not drawn): the growth inhibition in test [1] was 17.4%; in test [2] it was -3.1%; in test [3], 0%; in test [4], 16.9%; in test [5], -1.8%; in test [6] it was 9.5%.

`ClC(OC(Cl)C(Cl)(Cl)Cl)C(Cl)(Cl)Cl` (stereo not drawn): the growth inhibition was 52% in test [1]; 6.1% in test [2]; 30.9% in test [3]; 20.9% in test [4]; 46.5% in test [5]; 26.2% in test [6].

Consider `NNC(=O)c1ccc(O)cc1`, for which the growth inhibition was 1.15% in test [1]; -2.65% in test [2]; -13.3% in test [3]; -17.4% in test [4]; -0.05% in test [5]; 18.2% in test [6].

For `Cc1ccc2nc(NC(=O)C(=O)C3C(=O)NC(=S)NC3=O)sc2c1`, the growth inhibition is -2.75% in test [1]; -19.1% in test [2]; 2.85% in test [3]; 2.4% in test [4]; -8.95% in test [5]; -40% in test [6].

In the case of `Cc1ccc(CCl)c(C)c1`, the growth inhibition was -21.1% in test [1]; 8.4% in test [2]; -6.95% in test [3]; -39% in test [4]; 5.45% in test [5]; -19% in test [6].

With `CC(C)CNP(=S)(NCC(C)C)c1ccccc1`, the growth inhibition is 4.5% in test [1]; 12.9% in test [2]; 6.7% in test [3]; 5.55% in test [4]; 18.9% in test [5]; 21.3% in test [6].

As to `O=C(O)Cc1ccc([N+](=O)[O-])cc1[N+](=O)[O-]`, the growth inhibition in test [1] was 3.55%; in test [2], -13.6%; in test [3] it was -7.25%; in test [4] it was -27.2%; in test [5], 0.05%; in test [6], -2.6%.

On to `c1ccc(N2CCNCC2)cc1` (tested in a mixture with another compound), for which the growth inhibition is -18.1% and 5.8% in test [1]; 6.7% and -16.3% in test [2]; -26.1% and -5.8% in test [3]; -4% and -48.5% in test [4]; 10.2% and 10.3% in test [5]; -27.7% and -4.65% in test [6].

Take `O=C(SCC(NSc1ccccc1[N+](=O)[O-])C(=O)O)c1ccccc1` (stereo not drawn): the growth inhibition in test [1] was 88.5% (active); in test [2], 56.6%; in test [3], 75.4% (active); in test [4], 8.45%; in test [5] it was 6.5%; in test [6], 47.9%.

Turning to `C[N+]1(C)CCN(c2ccccc2)CC1`, the growth inhibition in test [1] is 18.9%; in test [2], -29.6%; in test [3] it was -12.5%; in test [4], 14.2%; in test [5], -8.9%; in test [6] it was -5.35%.

With `CC1=CC(=O)C=CC1=Nc1ccc(N(CCCl)CCCl)cc1`, the growth inhibition in test [1] is 22.4%; in test [2], 11.2%; in test [3] it was 6.65%; in test [4] it was 2.95%; in test [5], -1.45%; in test [6], -5.25%.

As for `CN1C2CCC1CC(OC(=O)C1CCC(C(=O)OC3CC4CCC(C3)N4C)(c3ccccc3)c3ccccc31)C2` (stereo not drawn), the growth inhibition in test [1] was -45%; in test [2], -23.9%; in test [3] it was -35.3%; in test [4] it was -29.9%; in test [5] it was -34.4%; in test [6], -36.7%.

As to `COc1ccc(CCNCc2ccc3ccccc3n2)cc1OC`, the growth inhibition in test [1] is -0.35%; in test [2], -10.5%; in test [3], 7.2%; in test [4], -16.4%; in test [5] it was -11.5%; in test [6], 7.5%.

Take `O=P1(C(Cl)Cl)OCCCO1`: the growth inhibition in test [1] was -9.35%; in test [2], 10.7%; in test [3] it was -2.65%; in test [4], -10.2%; in test [5] it was -0.15%; in test [6], -0.15%.

The record behind these values is PubChem BioAssay (NCI).
